Compound activity (PubChem BioAssay)
DT40 TDP1 CPT: qHTS for Inhibitors of human tyrosyl-DNA phosphodiesterase 1 (TDP1): qHTS in cells in presence of CPT. 420,000 tested, 12% active. AID 686979, 2013. Potency, µM (doses to about 46.2 µM), for inactives: at the highest dose activity change, negative = growth inhibition, hits mostly inhibitors. chicken DT40 Tdp1-/-;hTDP1 cells + 20 nM CPT, ATP luminescence, 48 h; also: potency is read from the fitted curve at half-maximal effect; nearly all actives have a fitted effect of over 55% in size
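Chicken DT40 Tdp1-/- cells stably complemented with human TDP1 were seeded at 400 cells/well in medium containing 20 nM camptothecin, exposed to pin-transferred compounds, and grown at 37 °C for at least 48 hr. Viability was read as ATP luminescence.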
HT1080NT lethal: qHTS for induction of synthetic lethality in tumor cells producing 2HG: qHTS for the HT-1080-NT fibrosarcoma cell line | 360,000 tested, 1.6% active | HT-1080-NT fibrosarcoma viability, CellTiter-Glo ATP luminescence, 48 h | AID 686970, 2013 | Potency, µM (highest dose often 46.1 µM), without a hit: at the highest dose activity, negative = less viability, actives largely listed as cytotoxic;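 also: NT is the 2HG producing partner of a matched IDH1 knockdown line; potency is read from the fitted curve at half-maximal effect; 0% = DMSO-treated cells and -100% = media-only wells without cells; nearly all actives have a fitted effect of over 55% in size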
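Toxicity toward the 2HG-producing NT line was scored as %Activity, normalised to DMSO and no-cell wells, from CellTiter-Glo luminescence after 48 hours' treatment.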
uPA generation: qHTS for Inhibitors of Cell Surface uPA Generation; cell surface uPA generation assay, qHTS; Potency, µM (titrated, usually from 38.3 µM), for inactives: top-dose activity change, negative = inhibition, usual class: inhibitors; 330,000 tested, 0.31% active; AID 540303, 2011; active = well fitted inhibition curve with a large enough effect; inconclusive = small, poorly fitted or top-dose-only effect; inactive = no such curve, though single readings can be large or run the other way; tested in mouse RAW 264.7 cells; also: potency is read from the fitted curve at half-maximal effect; nearly all actives have a fitted effect of over 55% in size
IL1B secr inh: qHTS for Inhibitors of Inflammasome Signaling: IL-1-beta AlphaLISA Primary Screen | THP-1 LPS/ATP IL-1B secretion, AlphaLISA, 16 h; active compounds read low | activity change, % at 57.5 µM | 360,000 tested, 4.7% active; in the data active = activity change below about -50%; inconclusive = mostly about -30% to -49%
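Secreted IL-1B measured by AlphaLISA bead assay after 16 h compound exposure of THP-1 cells; compounds (final up to 57.5 uM) added 1 h before LPS (250 ng/mL) and ATP (1.25 mM) stimulation; lower signal means less secretion.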
DT40 TDP1 no CPT: qHTS for Inhibitors of human tyrosyl-DNA phosphodiesterase 1 (TDP1): qHTS in cells in absence of CPT; DT40 Tdp1-/- hTDP1 cells, no CPT, ATP luminescence, 48 h; 420,000 tested, 15% active; Potency, µM (top dose mostly 46.2 µM), without a hit: at the top dose activity change, negative = growth inhibition, actives largely listed as inhibitors; also: potency is read from the fitted curve at half-maximal effect; nearly all actives have a fitted effect of over 55% in size
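Stably hTDP1-transfected Tdp1-null chicken DT40 cells were treated with library compounds minus camptothecin and grown for at least 48 hr at 37 °C, after which cellular ATP was quantified by luminescence.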
HT1080 IDH1KD tx: qHTS for induction of synthetic lethality in tumor cells producing 2HG: qHTS for the HT-1080-IDH1KD cell line; HT-1080 IDH1 knockdown viability, ATP luminescence, 48 h; Potency, µM (titrated, usually from 46.1 µM), without a hit: at the highest dose activity, negative = toxicity, most hits filed as cytotoxic; 360,000 tested, 2% active;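 also: potency is read from the fitted curve at half-maximal effect; 0% = DMSO wells and -100% = cell-free medium wells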
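CellTiter-Glo luminescence after 48 h compound exposure at 37 degrees C of IDH1-knockdown HT-1080 cells in 5% FBS RPMI. %Activity scaled between DMSO wells and cell-free media wells, with curves fitted and assigned curve classes.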
Active calls of the source: *; u = inconclusive; x = no result given; [ ] = another dose, or the depositor's remark. Compounds with a hit are over-represented: about 19% of the library has one in this group of screens. Unless noted, calls follow the shape of the dose curve; as a rule, active = well fitted curve in the direction sought with a large enough effect; inconclusive = small, poorly fitted or top-dose-only effect, or another doubt; inactive = no such curve, though single readings can be large; an effect the other way counts as inactive or inconclusive. Unless noted, % is scaled to controls: 0 for no effect and ±100 for the full control effect.

SMILES	DT40 TDP1 CPT	HT1080NT lethal	uPA generation	IL1B secr inh	DT40 TDP1 no CPT	HT1080 IDH1KD tx
Cc1ccc(NC(=O)NCc2cccn2Cc2ccccc2)cc1F	-9.8%	x	x	x	-7.7%	x
COc1ccc(Oc2c(OC)cc(NCc3ccc(CN)cc3)c3ncccc23)cc1	u	-11.2%	x	30.9	25.9µM*	-17.7%
Cc1cccc(C)c1NC(=O)c1oc2c(c1C)-c1nn(Cc3ccccc3)cc1CC2	18.4µM*	x	x	x	14.6µM*	x
O=S(=O)(Cc1ccccc1)NCCc1cccc(Cl)c1	34.4%	7.4%	0.9%	-14.6	5.2%	0.3%
CC(=O)N1c2ccc(S(=O)(=O)NCc3ccco3)cc2CC1C (stereo not drawn)	-8.2%	-2.5%	-10.2%	0.2	-27.4%	2.0%
O=C(CN1C=NS(=O)(=O)c2ccccc21)Nc1ccccc1F	-9.6%	x	x	x	-15.9%	x
CCCCCCCCN1C(=O)[C@H](CC(=O)NCCCOCCCC)C[C@@]2(C(=O)OC)CC(C)(C)CC=C12	u	-3.4%	x	-10.6	14.6µM*	u
COCCNc1nc(Oc2ccc(CC(=O)OC)cc2)c2sc(-c3ccccc3)cc2n1	u	-3.1%	x	3.8	18.4µM*	-14.9%
Cc1ccc(NS(=O)(=O)Cc2ccccc2)cc1Cl	4.5%	-12.0%	3.5%	-86.5*	u	-4.0%
CC(=O)c1ccc(N2CCN(C(=O)C3CCN(S(=O)(=O)c4cccs4)CC3)CC2)cc1	u	-18.7%	-2.3%	15.9	13µM*	-7.2%
C[C@@]12C(=O)Nc3cc(F)c(F)cc3C(=O)N1[C@H]1c3cc(Cl)ccc3OC[C@@H]1[C@@H]2c1ccccc1	u	u	u	-21.7	u	u
Cn1nc(-c2ccc(C(=O)Nc3ccc(F)cc3)cc2)c2ccccc2c1=O	u	0.5%	-3.1%	-10.3	u	-0.5%
CC(=O)c1sc(NC(=O)C2CC(=O)N(Cc3ccco3)C2)nc1-c1ccccc1 (stereo not drawn)	-11.3%	-5.2%	-7.5%	-94.6*	-23.4%	-4.2%
OC[C@@H]1CN(Cc2ccc(Cl)cc2)C[C@H](n2cnc3c(NCc4ccc(F)cc4)ncnc32)O1	18.4µM*	u	x	-5.4	18.4µM*	u
O=c1[nH]cnc2c([N+](=O)[O-])cccc12	-18.2%	9.3%	7.7%	19.5	2.2%	9.6%
Cc1cccc(NC(=O)c2c(C)oc3ncn(CC(C)C)c(=O)c23)n1	10.3µM*	x	x	x	9.2µM*	x
COCc1cc(CN2CCCC2)c(O)c2ncccc12	0.651µM*	1.12µM*	u	100.7	0.82µM*	0.631µM*
CCOc1ncccc1C(=O)OC(C)C(=O)Nc1ccc(Cl)cn1 (stereo not drawn)	-26.9%	3.6%	11.3%	26.8	u	0.1%
CCCNC(=O)/C=C/C(=O)O	-3.2%	12.5%	10.1%	7.8	-10.3%	0.8%
CCCc1cnc2c(c1SCC(=O)Nc1ccccc1F)c(=O)n(C)c(=O)n2C	u	x	x	x	23.1µM*	x
O=c1oc2ccccc2cc1-c1cn2cccnc2n1	u	-2.8%	-3.9%	22.5	u	-7.9%
Oc1ccc(C=Nc2ccc(N3CCOCC3)cc2)c(O)c1	-22.4%	-9.5%	-12.5%	2.7	-20.3%	-16.0%
CCOC(=O)C1=C(CSc2nc(-c3ccccc3)ccc2C#N)OC(N)=C(C#N)C1c1ccc(OC)cc1 (stereo not drawn)	8.2µM*	3.9%	-4.8%	29.7	9.2µM*	-1.6%
CCc1nc2ccc(C(=O)NCCOc3ccc(OC)cc3)cn2c1N(C)Cc1ccc(N(C)C)cc1	23.1µM*	u	x	-2.3	u	26.3%
CCC1=NN(C(=O)c2cccc([N+](=O)[O-])c2)C(O)(c2ccc(C)cc2)C1 (stereo not drawn)	u	u	-5.3%	44.0	u	-16.5%
SMILES	DT40 TDP1 CPT	HT1080NT lethal	uPA generation	IL1B secr inh	DT40 TDP1 no CPT	HT1080 IDH1KD tx
COc1ccc(C2c3[nH]c4ccccc4c3CC3C(=O)N(CCc4ccc(OC)c(OC)c4)CC(=O)N32)cc1 (stereo not drawn)	3.7%[9.04 µM]	x	x	x	-11.5%[9.04 µM]	x
CC1=C(C(=O)Nc2ccc(C)cc2C)C(c2cccs2)n2nc(SCc3cccc(C)c3)nc2N1 (stereo not drawn)	20.6µM*	x	x	x	18.4µM*	x
Cc1ccc(Oc2c(C=O)c3ccccc3n2C)cc1	3.26µM*	-19.2%	-6.0%	-17.7	u	-14.6%
Cc1ccc(NC(=O)c2cccc(S(=O)(=O)N3CCCCC3)c2)cc1	-17.0%	-15.3%	-0.1%	-7.2	u	-13.2%
COc1ccccc1C(=O)Nc1ccc2c(c1)CCCN2C(=O)c1cccs1	u	u	0.3%	u	20.6µM*	u
COc1ccc(-c2csc(C(NC(C)=O)c3ccccc3)n2)cn1 (stereo not drawn)	10.1%	7.2%	x	-0.8	6.4%	-0.3%
COc1ccc(-c2cc(C(=O)Nc3cc(C(F)(F)F)ccc3Cl)no2)cc1	4.8%	x	x	x	-0.3%	x
CCC(C)NC(=O)Cn1c(=O)n(-c2ccc(Cl)c(Cl)c2)c(=O)c2c(C)c(C(=O)N(CC)CC)sc21 (stereo not drawn)	-24.7%	x	x	x	u	x
